# Measurements as given in paper PMC4336329 (PLoS ONE, 2015).
# Hit rate of the full screen: of about 310,000 compounds, about 14,000 (4.5%) showed an effect of 50% or more. The effect is printed as a negative number. What follows is part of a selection rich in strong results, with near analogues and random picks from the rest.
# Molecular target: human ether-à-go-go-related gene (hERG) potassium channel (human, UniProt Q12809)
# Assay: primary screen, population patch clamp on CHO cells stably expressing hERG; higher = less effect of the substance
# 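Further: peak tail current of the secondary pulse compared with the same well before compound.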
# human ether-à-go-go-related gene (hERG) potassium channel, sequence (Q12809 whole entry, looked up): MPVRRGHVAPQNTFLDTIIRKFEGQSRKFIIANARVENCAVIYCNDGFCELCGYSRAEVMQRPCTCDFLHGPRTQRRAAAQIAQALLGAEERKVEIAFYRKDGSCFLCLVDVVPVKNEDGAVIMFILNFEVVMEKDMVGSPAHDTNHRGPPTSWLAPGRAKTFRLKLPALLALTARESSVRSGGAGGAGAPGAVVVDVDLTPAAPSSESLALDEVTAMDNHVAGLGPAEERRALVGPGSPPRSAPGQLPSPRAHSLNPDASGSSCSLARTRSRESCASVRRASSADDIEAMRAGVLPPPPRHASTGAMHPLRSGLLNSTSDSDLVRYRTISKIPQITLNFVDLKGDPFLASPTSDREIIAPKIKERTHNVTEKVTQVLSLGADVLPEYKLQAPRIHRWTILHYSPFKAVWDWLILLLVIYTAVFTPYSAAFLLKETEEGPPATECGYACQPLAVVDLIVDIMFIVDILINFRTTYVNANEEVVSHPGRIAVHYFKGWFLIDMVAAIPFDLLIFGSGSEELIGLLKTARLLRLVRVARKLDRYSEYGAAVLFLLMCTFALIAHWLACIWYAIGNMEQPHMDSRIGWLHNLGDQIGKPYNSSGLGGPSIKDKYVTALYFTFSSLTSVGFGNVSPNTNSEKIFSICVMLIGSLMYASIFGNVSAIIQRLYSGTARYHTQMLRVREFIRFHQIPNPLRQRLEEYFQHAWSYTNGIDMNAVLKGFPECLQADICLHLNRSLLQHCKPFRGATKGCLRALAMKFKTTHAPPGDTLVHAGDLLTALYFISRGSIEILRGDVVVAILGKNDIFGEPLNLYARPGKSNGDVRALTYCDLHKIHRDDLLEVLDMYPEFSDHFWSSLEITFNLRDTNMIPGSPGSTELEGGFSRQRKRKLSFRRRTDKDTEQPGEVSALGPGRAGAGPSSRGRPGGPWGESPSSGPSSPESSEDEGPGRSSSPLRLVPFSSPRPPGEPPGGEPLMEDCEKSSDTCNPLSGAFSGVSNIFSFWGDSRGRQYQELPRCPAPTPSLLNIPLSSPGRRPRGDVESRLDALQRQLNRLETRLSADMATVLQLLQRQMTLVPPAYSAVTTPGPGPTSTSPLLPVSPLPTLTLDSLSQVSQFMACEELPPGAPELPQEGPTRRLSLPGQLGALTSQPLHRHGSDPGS
row,SMILES,"hERG current change (%, negative = inhibition) at 10uM"
1,CCOC(=O)COc1ccc([N+](=O)[O-])cc1,-5.07%
2,CN(c1ccccc1)S(=O)(=O)c1ccc(Cl)c(C(=O)NC2=NCCS2)c1,9.14%
3,Cc1csc(NC(=O)c2sc3nc(-c4cccs4)ccc3c2N)n1,5.65%
4,CC1(C)CC(=O)c2c(O)cc(OCc3ccc([N+](=O)[O-])cc3)cc2O1,15.1%
5,COc1ccc(CNC(=O)COC(=O)c2[nH]c(C)c(C(C)=O)c2C)cc1OC,1.28%
6,CC(=O)Nc1nc(C)c(CCCOc2ccc([N+](=O)[O-])cc2)c(=O)[nH]1,0.762%
7,COc1ccccc1NC(=O)Nc1nn(C)c2cccc(N(C)C)c12,11%
8,O=C(NCc1ccc(F)cc1)C(c1ccc(F)cc1)N(C(=O)c1csnn1)C1CC1 (stereo not shown),9.3%
9,Cc1ccc(S(=O)(=O)N(CC(=O)Nc2cccnc2)c2cccc(Br)c2)cc1,-11.5%
10,Cc1ccc(NC(=O)Cc2ccccc2Cl)cc1S(=O)(=O)N(C)C,0.299%
11,O=C(Nc1ccc2c(c1)OCO2)N1CCN(c2cccc(C(F)(F)F)c2)CC1,-1.15%
12,CCOC(=O)N1CCC(NC(=O)c2ccc(CS(=O)(=O)c3ccc(OC)cc3)o2)CC1,-33.4%
13,O=C(Nc1ccc(Br)cc1F)c1ccc2c(c1)OCCO2,12.3%
14,N#C/C(=C/c1ccc(N2CCCC2)c([N+](=O)[O-])c1)c1nc2ccccc2[nH]1,-3.43%
15,COc1ccc(-c2[nH]ncc2CN2CCC(OCc3cccnc3)CC2)c(F)c1,-37.1%
16,COc1ccc(NC(=O)c2ccco2)cc1NC(=O)c1cccc(OC(C)C)c1,-96.7%
17,CCc1ccc(-c2cc(C)no2)cc1S(=O)(=O)N1CCOc2ccc(C)cc21,13.1%
18,O=C(CSc1ccccn1)N1CCN(c2ncc(C(F)(F)F)cc2Cl)CC1,-63.9%
19,COC(=O)COc1ccc(S(=O)(=O)N2CCN(c3ccccc3F)CC2)cc1,-3.27%
20,Cc1ccc(-c2csc(=S)n2CC(=O)OCC(=O)NC(C)C(C)C)cc1 (stereo not shown),3.12%
21,Cc1ccc(-n2c(=O)c3c4c(sc3n(Cc3cc(=O)n5ccccc5n3)c2=O)CCC4)cc1C,-69.1%
22,O=C(CSCc1ccccc1)N1CCN(Cc2ccc3c(c2)OCO3)CC1,-22%

row,SMILES,"hERG current change (%, negative = inhibition) at 10uM"
1,O=C(c1ccc(Br)s1)N1CCN(c2ncccn2)CC1,-20.3%
2,O=[N+]([O-])c1cc(C(F)(F)F)ccc1Sc1nccn1Cc1ccccc1,-30.3%
3,COc1ccc(NC(=O)CNc2cc(C)ccc2C)cc1S(=O)(=O)N1CCOCC1,-8.85%
4,CC(O)CNC(=O)C1CCN(Cc2ccc(OCc3ccccc3)cc2)CC1.O=C(O)C(=O)O (stereo not shown),-33.2%
5,CCc1ccccc1NC(=O)CN1CCN(CC(=O)NCc2ccc(Cl)cc2)CC1,-46.6%
6,COc1ccc(C2CC(c3ccccc3)Nc3nc(NC(=O)c4ccco4)nn32)cc1 (stereo not shown),-64.4%
7,CC(=O)Nc1cccc(NC(=O)CSc2nc(=O)n(CCCN3CCOCC3)c3c2CCC3)c1,0.499%
8,NC(CSCc1ccccc1Cl)C(=O)O (stereo not shown),0.173%
9,Nc1c(C(=O)c2ccccc2)sc2nsc(SCCN3CCCC3)c12,-38.2%
10,Cc1ccc(-n2c(O)c(C=NC3CCS(=O)(=O)C3)c3ccccc3c2=O)cc1 (stereo not shown),-3.54%
11,CCCCC(c1nnnn1C1CCCC1)N1CCN(C2CCCCC2)CC1 (stereo not shown),-69.8%
12,CC1CCN(CCCCOc2ccccc2F)CC1.O=C(O)C(=O)O,-13.3%
13,CN(c1ccc(OCC(=O)N2CCN(c3ccc(F)cc3)CC2)cc1)S(=O)(=O)c1cccs1,-58.7%
14,Nc1c(Cl)c(Cl)nc(C(=O)OCC(=O)NCc2ccccc2)c1Cl,-18.2%
15,O=[N+]([O-])c1ccc(OCCCCN2CCCCC2)cc1,-69.4%
16,CCN1CCN(Cc2ccc(NC(=O)c3cc(NC(=O)c4cc(-c5ccc(OC)cc5)n[nH]4)cc(OC)c3)cc2C(F)(F)F)CC1,11.9%
17,CC(C)(C)OC(=O)N1CCN(C(=O)c2[nH]cnc2C(=O)Nc2ccon2)CC1,9.6%
18,O=[N+]([O-])c1ccccc1S(=O)(=O)N1CCN(C2CCCC2)CC1,0.58%
19,Cc1cccc(N2CCN(C(=O)c3ccc4c(c3)NC(=O)C(CSCc3cccc(F)c3)N4)CC2)c1C (stereo not shown),15.9%
20,COc1cc(CN2CCN(c3cccc(C)c3C)CC2)cc([N+](=O)[O-])c1O,23.5%
21,Cc1cc(N2CCN(S(=O)(=O)Cc3ccccc3)CC2)n2ncnc2n1,-46.1%
22,Cc1ccc(NC(=O)CCCCCN2C(=O)[C@@H]3Cc4ccccc4CN3C2=O)cc1,-12.1%

row,SMILES,"hERG current change (%, negative = inhibition) at 10uM"
1,CCO[C@@H]1OC(C(=O)NCc2ccccc2)=C[C@H](C(C)(C)C)[C@H]1CCCO,-10.5%
2,Cc1nc2ccccc2c2c1CC(C)S2 (stereo not shown),-16.8%
3,COc1ccc(C(=O)NCCc2cccc(Cl)c2)cc1OC1CCN(C(C)=O)CC1,-16.1%
4,COc1ccc(NC(=O)CN2CCc3ccccc3C2)c(OC)c1,-6.9%
5,COc1cccc(CC2(CO)CCCN(Cc3cn[nH]c3C3CCCCC3)C2)c1 (stereo not shown),-45.1%
6,CCCCN1C=C(C(=O)OC)C(c2ccccc2C(F)(F)F)C(C(=O)OC)=C1,-1.84%
7,COc1cc(N/C=C2\CC(=O)NC(C)=C2C#N)cc(OC)c1OC,19.6%
8,COCCNC(=O)CSc1nc2cc(OC)c(OC)cc2c(=O)n1Cc1ccco1,-61.2%
9,Cc1ccccc1NC(=O)Cc1nc(COC(=O)c2cccc(O)c2)cs1,-17.7%
10,CC(=O)/C(=N\Nc1ccc(C)cc1)Sc1nncn1C,-12.8%
11,Fc1ccc(C2C3=C(Nc4ncnn42)c2ccccc2OC3c2ccncc2)cc1 (stereo not shown),-60.4%
12,O=C(CSc1nnc(-c2ccc(OC(F)F)cc2)o1)N1CCOCC1,-57%
13,O=C(Nc1ccc(Br)cc1)c1cnccn1,-2.9%
14,O=C(c1cccc([N+](=O)[O-])c1)c1ccc2c(c1)OCCOCCOCCOCCO2,-69.8%
15,COc1ccccc1N1CCN(C(CNS(=O)(=O)c2ccc(C)cc2)c2cccnc2)CC1 (stereo not shown),-38.9%
16,COc1ccc(NC(C)=[N+](C)CCNS(=O)(=O)c2ccc(Cl)cc2)cc1.[I-],-70.2%
17,COC(=O)c1sccc1S(=O)(=O)N1CCCC(N(C)CCc2ccccn2)C1 (stereo not shown),-22.7%
18,CCCCN(C)CCCNC(=O)c1cn(C)c2ccc(S(=O)(=O)N(C)C3CCCCC3)cc2c1=O,-75%
19,NC(=O)C1CCN(C(=O)CCSCc2ccc(Cl)c(Cl)c2)CC1,-13.3%
20,Cc1cccc(C(=O)NCC(=O)N2CC=C(c3ccccc3)CC2)c1,-40.9%
21,COc1cccc(CNCC(O)(c2ccc(Cl)cc2)c2ccc(Cl)cc2)c1,-12.2%
22,S=C1NC[C@H](Cc2cccc3ccccc23)N1CC1CCCCC1,10.3%

row,SMILES,"hERG current change (%, negative = inhibition) at 10uM"
1,CCc1nnc(NC(=O)CSc2ccc(-c3ccccc3OC)nn2)s1,-7.08%
2,COc1ccccc1NC(=O)CSc1ccc2nnc(-c3cccnc3)n2n1,-57%
3,COc1ccccc1NC(=O)N1CCCC1C(=O)NCc1cccs1 (stereo not shown),0.509%
4,CCOc1ccc(S(=O)(=O)N(CC(=O)Nc2cccnc2)c2ccc(F)cc2)cc1,2.96%
5,COc1ccc(OC)c(S(=O)(=O)N2CCC(C(=O)NCc3ccc4c(c3)OCO4)CC2)c1,-3.84%
6,CCCCCn1c(SCCCC)nc2c1c(=O)[nH]c(=O)n2C,-3.74%
7,COc1ccc(CCN2CC(C(=O)NCc3ccc(F)cc3)CC2=O)cc1OC (stereo not shown),2.45%
8,Cc1ccc(Cl)cc1N1CCN(Cc2nnnn2C2CCCCC2)CC1,7.78%
9,CCOc1ccc(CC(=O)OCn2nnc3ccccc3c2=O)cc1,11.4%
10,CCOC(=O)c1c(NC(=O)CC2Nc3ccccc3NC2=O)sc(C)c1C (stereo not shown),10.6%
11,CC1CCN(S(=O)(=O)c2ccc(NC(=O)CN3CCN(c4ccccc4)CC3)cc2)CC1,-58.2%
12,O=C(c1ccc(Cl)c(S(=O)(=O)N2CCCCC2)c1)N1CCN(c2ccccc2)CC1,-26.5%
13,O=S(=O)(Nc1nc2ccccc2nc1NCc1ccco1)c1cccs1,4.13%
14,CCOc1ccc(S(=O)(=O)N2CCC(C(=O)N3CCN(c4ccccc4)CC3)CC2)cc1,-18%
15,CC1Cc2cc(/C(O)=C3\C(=O)C(=O)N(CCN(C)C)C3c3ccccc3F)ccc2O1 (stereo not shown),2.94%
16,CC(C)NC(=O)c1ccccc1NC(=O)Cc1ccc([N+](=O)[O-])cc1,-33.8%
17,O=C(/C=C/c1ccc2ccccc2n1)N1CCN(S(=O)(=O)c2ccccc2F)CC1,-15.9%
18,O=C(c1ccc(Cn2c(=S)[nH]c3ccccc3c2=O)cc1)N1CCN(c2ccccn2)CC1,8.99%
19,O=C(c1ccco1)N1CCC(c2nc(-c3ccc(F)cc3)no2)CC1,-41.8%
